Screens deposited in PubChem by several laboratories.
A selection: hits, their analogues and other compounds. The true share with any hit is near 28%.
CYP2C9 inhib: blockers of cytochrome P450 2C9 activity – biochemical, luminescence, ADME assay, primary screen. inhibition, % at 5 µM. 96,000 tested, 20% active. P11712. CYP2C9 Supersomes, luciferin-H conversion;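 active = blocking of liver enzyme CYP2C9 beyond about 50% at 5 µM, limit read from the data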
CYP2C9 activ: human CYP2C9 activators, primary screen, biochemical, luminescence | Cytochrome P450 2C9 (Homo sapiens), P11712 | recombinant CYP2C9, luciferin-H conversion; hits give high values; factor 1 = untreated enzyme, 0 = blocked | activation factor at 5 µM | 96,000 tested, 1.4% active;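 active = activation factor of 2 or more for CYP2C9 at a 5 µM dose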
CYP2C19 inhib: blockers of cytochrome P450 2C19 activity – biochemical, luminescence, ADME assay, primary screen | CYP2C19 Supersomes, luciferin-H EGE luminescence, 30 min | inhibition, % at 5 µM | AID 778, 2007 | 96,000 tested, 21% active;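 active = CYP2C19 inhibition above a set limit at 5 µM in the primary screen, cut at about 50% in these data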
D1 mod: D1 CRE-luciferase signal change, two-sided – cell-based, HEK293 D1, dopamine EC30, D1 allosteric modulator project, primary screen | D(1A) dopamine receptor (Homo sapiens), P21728 | dopamine EC30 potentiation; actives deviate in either direction | B-score at 10 µM | 58,000 tested, 5.9% active | AID 641, 2007;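 active = luminescence count or its row- and column-corrected plate score outside the 99.7% band of the plate's sample wells, on either side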
Target sequence (P21728 whole entry, looked up): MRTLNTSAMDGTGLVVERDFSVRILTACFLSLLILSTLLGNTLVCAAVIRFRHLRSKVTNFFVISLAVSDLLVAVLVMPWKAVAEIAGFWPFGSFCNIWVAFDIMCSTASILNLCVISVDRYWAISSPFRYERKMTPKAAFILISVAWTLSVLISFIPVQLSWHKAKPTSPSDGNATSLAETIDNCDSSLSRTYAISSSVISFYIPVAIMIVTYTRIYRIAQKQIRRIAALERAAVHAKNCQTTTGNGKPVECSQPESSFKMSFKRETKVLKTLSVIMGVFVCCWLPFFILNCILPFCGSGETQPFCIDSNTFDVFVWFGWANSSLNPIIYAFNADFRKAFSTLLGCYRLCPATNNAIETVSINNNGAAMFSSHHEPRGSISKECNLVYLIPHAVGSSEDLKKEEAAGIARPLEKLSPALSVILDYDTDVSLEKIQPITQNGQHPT
hDAT+cocaine: changed hDAT dopamine uptake under cocaine IC80, either direction, primary screen, cocaine antagonist project, cell-based, LLC-PK1 hDAT, [14C]-dopamine uptake, MLSMR | B-score at 10 µM | 110,000 tested, 1.3% active | LLC-PK1 hDAT cells, [14C]-dopamine uptake with cocaine IC80; actives deviate in either direction;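 active = Z score or B-score, a plate-position-corrected score, falls beyond the plate's 99.7% confidence bounds, in either direction; inactive = both scores lie inside the 99.7% bounds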
CYP2C19 act: human CYP2C19 activators, primary screen, biochemical, luminescence; recombinant CYP2C19, luciferin-H EGE luminescence; hits give high values; 0 = fully inhibited enzyme, 1 = untreated enzyme; activation factor at 5 µM; Cytochrome P450 2C19 (Homo sapiens), P33261; AID 1025, 2008; 96,000 tested, under 10 active;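 active = activation factor of at least 2 at 5 µM in the primary screen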
Large screens that a line does not name were inactive.

O=C(O)c1cccc(S(=O)(=O)Nc2ccccc2Cl)c1	none (no result: hDAT+cocaine)
Cc1c(Cl)cccc1NC(=S)NCCC(c1ccccc1)c1ccccc1	none (no result: CYP2C9 inhib, CYP2C9 activ, CYP2C19 inhib, D1 mod, CYP2C19 act)
CCCOc1ccc(C2C(C(=O)OC)=C(C)N=C3SCCC(=O)N32)cc1OCC (stereo not given)	none
Cc1cccc(NC(=O)CCCCCN2C(=O)c3ccccc3C2=O)n1	CYP2C9 inhib 78.6 (no result: D1 mod)
CCNC(=S)N(Cc1ccc2c(c1)OCO2)C1CC(=O)N(c2ccc(F)cc2)C1=O (stereo not given)	CYP2C9 inhib 71.0, CYP2C19 inhib 93.8 (no result: D1 mod)
Cc1ccc(S(=O)(=O)N(C)Cc2nc(-c3ccccn3)no2)cc1	none
O=C1CC(SCc2nc3ccccc3[nH]2)C(=O)N1c1ccc(F)c(Cl)c1 (stereo not given)	CYP2C19 inhib 52.4 (no result: D1 mod)
COc1ccc(NC(=O)c2ccc(S(=O)(=O)N3CCOCC3)cc2)c(OC)c1	CYP2C9 activ 2.6
Nc1n[nH]c(-c2ccccc2)c1-c1ccccc1	none
Cc1cc(C)n2nc3nc4c(cc3c2n1)CCCC4	none (no result: D1 mod)
Cc1nnc(SCC(=O)N(Cc2ccccc2)C(C)C)n1-c1ccccc1	none (no result: D1 mod)
C=CCOC(=O)C1=C[C@H](c2coc3ccccc3c2=O)C[C@H](OCCCCO)O1	none (no result: CYP2C9 inhib, CYP2C9 activ, CYP2C19 inhib, D1 mod, CYP2C19 act)
Cc1ccc(NC(=S)NCc2ccc3c(c2)OCO3)c(C)c1	CYP2C19 inhib 90.1 (no result: D1 mod)
COc1ccc(S(=O)(=O)N(C)CC(=O)NC2CCCCC2)cc1Cl	CYP2C9 activ 2.4, CYP2C19 inhib 52.9 (no result: D1 mod)
O=[N+]([O-])c1cc(-c2cnc3ccccc3n2)ccc1Oc1ccc(F)cc1	none (no result: D1 mod)
CC(C)OCCCNC(=O)Cn1nc(-c2ccccc2)ccc1=O	none
Cc1ccccc1NC(=O)CSC1=C(C#N)C(c2ccsc2)CC(=O)N1 (stereo not given)	none (no result: D1 mod)
CCOC(=O)C1CCCN(c2cc(C)nc3cc(-c4ccc(F)cc4)nn23)C1 (stereo not given)	CYP2C9 inhib 67
C=CCSc1nnc(-c2cc3c(-c4ccccc4)nn(C)c3s2)n1C	CYP2C19 inhib 55 (no result: D1 mod)
CCn1c(SCC(=O)Nc2cc(C)ccc2C)nc2c(c1=O)SC(C)C2 (stereo not given)	CYP2C9 inhib 76
COc1cc(C2C3=C(CCCC3=O)Nc3[nH]n(-c4ccccc4)c(=O)c32)ccc1O (stereo not given)	none (no result: D1 mod)
CCN(CC)S(=O)(=O)c1ccc(OC)c(NS(=O)(=O)c2ccc(F)cc2)c1	none (no result: D1 mod)
C=CCSc1nc2c(sc3nc(C)cc(C)c32)c(=O)[nH]1	none (no result: D1 mod)
CCCCCN(C(=O)NC(=O)Nn1cnnc1)S(C)(=O)=O	none
O=C(Nc1ccc(Br)cc1)C1CC=CCC1C(=O)OCC1CCCO1 (stereo not given)	CYP2C19 inhib 51 (no result: D1 mod)
Cc1cccc(NC(=O)C2CC(=O)N(c3ccccc3)C2)c1C (stereo not given)	none (no result: D1 mod)
Cc1noc(C)c1COc1cccc(C(=O)Oc2ccc3c(c2)OCO3)c1	CYP2C9 inhib 88, CYP2C19 inhib 67
Cc1cccc(CCN2CCC(C(=O)c3ccc(NS(C)(=O)=O)cc3)CC2)n1	none (no result: CYP2C9 inhib, CYP2C9 activ, CYP2C19 inhib, D1 mod, CYP2C19 act)
Cn1cccc1C(=O)NC(=O)CSc1nc2ccccc2s1	none
CCC(C)NS(=O)(=O)c1ccc(-c2csnn2)s1 (stereo not given)	CYP2C19 inhib 100 (no result: D1 mod)
O=C(c1cccs1)N(Cc1ccco1)Cc1cc2ccccc2[nH]c1=O	CYP2C9 inhib 67.3, CYP2C19 inhib 74.8
N#Cc1cn(CCOc2ccc(F)cc2)c2ccccc12	none (no result: CYP2C9 inhib, CYP2C9 activ, CYP2C19 inhib, D1 mod, CYP2C19 act)
COc1ccc(C(c2nnnn2C(C)(C)C)N2CCN(c3nc4ccccc4s3)CC2)cc1 (stereo not given)	CYP2C9 inhib 63.2
O=C(NC(NC(=S)Nc1ccc(Cl)cc1Cl)C(Cl)(Cl)Cl)c1cccc([N+](=O)[O-])c1 (stereo not given)	CYP2C9 inhib 88.5 (no result: D1 mod)
CCn1c(CCC(=O)Nc2cc(F)ccc2C)nc2cc(S(=O)(=O)N(C)C)ccc21	CYP2C9 inhib 80
CCOC(=O)c1nnn(-c2nc(N3CCCC3)nc(N3CCCC3)n2)c1-c1ccccc1	CYP2C19 inhib 51 (no result: hDAT+cocaine)
CCN(CC)CC(=O)Nc1cc(C)c2c(=O)oc3ccccc3c2n1	none (no result: CYP2C9 inhib, CYP2C9 activ, CYP2C19 inhib, hDAT+cocaine, CYP2C19 act)
CCOc1ccccc1NC(=O)CN(Cc1ccccc1)S(C)(=O)=O	CYP2C19 inhib 93.6
Cc1ccc(C(=O)CSc2nnc(-c3ccco3)n2CC2CCCO2)cc1 (stereo not given)	none (no result: D1 mod)
CCn1cc([N+](=O)[O-])c(C(=O)Nc2ccc(Br)cn2)n1	CYP2C19 inhib 81.6 (no result: D1 mod)
CCN(CC)S(=O)(=O)c1ccc2c(c1)nc(CCC(=O)Nc1ccccc1Cc1ccccc1)n2CC	CYP2C9 inhib 100, CYP2C19 inhib 77 (no result: D1 mod)
Cc1ccc(S(=O)(=O)Nc2nc3ccccc3nc2NCc2ccco2)cc1	CYP2C9 inhib 99
O=C(c1ccc2c(=O)n(-c3ccccc3)c(=O)[nH]c2c1)N1CCCCC1	none
COCCOC(=O)C1=C(C)N=C2SCCC(=O)N2C1c1cc(Br)ccc1OC (stereo not given)	none (no result: CYP2C9 inhib, CYP2C9 activ, CYP2C19 inhib, hDAT+cocaine, CYP2C19 act)
CC1(C)CC(=O)c2c(O)cc(OCc3ccc(Br)cc3)cc2O1	CYP2C9 inhib 85, CYP2C19 inhib 61 (no result: D1 mod)
Clc1ccc(-c2cc(CSc3cccc(Cl)c3)on2)cc1	CYP2C19 inhib 75.4 (no result: D1 mod)
Cc1ccc(-c2nc3sc4c(N)ncnc4c3c3c2CCCC3)cc1	hDAT+cocaine -4.9 (no result: D1 mod)
O=C(NCCN1CCOCC1)C1CCC(CNS(=O)(=O)c2ccc(Cl)cc2)CC1 (stereo not given)	none (no result: D1 mod)
Cc1ccc(-c2nnc(N3CCN(c4ccccn4)CC3)c3ccccc23)cc1	none
COC(=O)Cn1cc(C(=O)OC)cc(Br)c1=O	none
O=C(N/N=C1/CCCc2ccccc21)C(c1ccccc1)c1ccccc1	none (no result: D1 mod)
CN(Cc1nc(-c2ccncc2)no1)S(=O)(=O)c1ccc(Br)cc1	CYP2C9 inhib 93, CYP2C19 inhib 89
CCC(C)(C)n1nnnc1C(c1cc2cc3c(cc2[nH]c1=O)OCO3)N1CCN(C)CC1 (stereo not given)	none
O=C(CSc1nc2c(c(=O)n1-c1ccc(Cl)cc1)SCC2)Nc1nccs1	none
COCc1ccc2oc(C(=O)O)cc2c1	none (no result: D1 mod)
CCS(=O)(=O)c1ccc2c(c1)N(S(C)(=O)=O)CC(C(=O)NC1CC1)O2 (stereo not given)	none (no result: D1 mod)
CCC(CC)c1nnc(NC(=O)c2cccc(S(=O)(=O)N3CCc4ccccc43)c2)s1	CYP2C9 inhib 75.5 (no result: D1 mod)
Cc1ccc(C(=O)CSc2nc3cc(S(=O)(=O)N4CCOCC4)ccc3o2)cc1	CYP2C9 inhib 82 (no result: D1 mod)
Cc1cc(C)c(NC(=O)/C=C\C(=O)O)c([N+](=O)[O-])c1	none (no result: D1 mod)
CCC1(C)N=C(c2ccc3c(c2)OCO3)CC(c2ccccc2O)N1 (stereo not given)	CYP2C9 inhib 74, CYP2C19 inhib 59 (no result: D1 mod)
CCS(=O)(=O)N1CCN(c2c(Cl)cccc2[N+](=O)[O-])CC1	CYP2C19 inhib 52.5 (no result: D1 mod)
Cc1cc(Cl)ccc1NC(=S)NCc1ccc(Cl)cc1	CYP2C9 inhib 52.5, CYP2C19 inhib 52.5 (no result: D1 mod)
